Screening results: PubChem BioAssay, The Scripps Research Institute Molecular Screening Center
This is a sample that favours compounds with a hit; in the whole collection about 1.1% have one here.
OPRM1-OPRD1 ag: agonists of OPRM1-OPRD1 heterodimerization, primary screen, cell-based, luminescence. cells. activation, % at 9.3 µM. actives 0.3% (n = 340,000). AID 504326, 2011; in the data active = activation above about 18%
HTR5A inv ctr: HTR5A inverse agonists in luminescence cell assay, primary screen, counter-screen for OPRM1-OPRD1 heterodimer inverse agonist project, full-deck HTS. 5-hydroxytryptamine receptor 5A (Homo sapiens), P47898. HTR5A cell line, inverse agonism. inhibition, % at 9.3 µM. actives 0.083% (n = 340,000). AID 504634, 2011; in the data active = inhibition mostly above about 23%, no sharp cut-off; inactive = mostly below about 18%
HTR5A ag: HTR5A agonists in luminescence cell assay, primary screen, counter-screen for OPRM1-OPRD1 heterodimer agonist project, full-deck HTS | AID 504692, 2011 | 5-hydroxytryptamine receptor 5A (Homo sapiens), P47898 | cell-based | activation, % at 9.3 µM | actives 0.61% (n = 340,000); in the data active = activation mostly above about 9.5%, no sharp cut-off; inactive = mostly below about 7.6%
OPRM1-OPRD1 inv: inverse agonists of MOR-DOR heterodimerization, primary screen, cell-based, luminescence; AID 504357, 2011; inhibition, % at 9.3 µM; actives 0.21% (n = 340,000); Mu-type opioid receptor (Homo sapiens) + Delta-type opioid receptor (Homo sapiens), …; cell-based MOR-DOR heterodimer luminescence, inverse agonism; in the data active = inhibition above about 22%, passing the limit was not always enough
Of the large screens only hits and unclear results are named; the others gave an inactive call.

O=C(Nc1cccc(C(F)(F)F)c1)c1cccnc1N1CCN(c2ccccc2)CC1	none
Cc1ccc(S(=O)(=O)N2CCN(C(=O)COC(=O)C3CCC3)CC2)c(C)c1	none
CCNC(=S)NNC(=O)CSc1nc2ccccc2[nH]1	none
O=C(c1ccccc1)c1c2c(cc3sc4ccccc4[n+]13)-c1cccc3cccc-2c13	OPRM1-OPRD1 ag 90, HTR5A ag 33
COc1ccc(Cl)cc1C(=O)NNC(=O)CCNS(=O)(=O)c1ccccc1	none
CCCN(C(=O)c1ccc(OCC(C)C)cc1)c1c(N)n(Cc2ccccc2)c(=O)[nH]c1=O	none
CCCCNCC1C(Oc2ccc(Cl)cc2)C(=O)N1c1ccccc1C (stereo not given)	HTR5A ag 12.3
C#CCNC(=O)C1=C[C@@H](c2ccc3c(c2)OCO3)[C@H](CCCO)[C@@H](OCC)O1	HTR5A ag 11
CC(=O)n1cc(N(C(=O)CCl)c2ccc([N+](=O)[O-])cc2)c2ccccc21	OPRM1-OPRD1 ag 20, HTR5A ag 27
COc1ccccc1OCCC(=O)OCC(=O)Nc1ccc2c(c1)OCCO2	HTR5A ag 8.6
CCOC(=O)C1CCCN(C(=O)C2c3ccccc3Oc3ccccc32)C1 (stereo not given)	HTR5A ag 12
COc1ccc(NS(=O)(=O)c2cccc(C(=O)NCC(c3ccccc3OC)N3CCCC3)c2)cc1 (stereo not given)	none
Cn1cnc(C(=O)NC2CCN(C(=O)OC(C)(C)C)CC2)c1C(=O)NC1CCN(C(=O)OC(C)(C)C)CC1	none
CC1CCCC(NC(=O)CCNC(=O)c2ccc([N+](=O)[O-])cc2)C1C (stereo not given)	none
COc1cc(C(N)=O)ccc1OCc1ccccc1	none
Cc1ccc(NS(=O)(=O)c2cccc(C(=O)NC3CCN(Cc4ccccc4)CC3)c2)cc1	none
CC(C)CN1C(=O)c2ccc(C(=O)NCc3ccccn3)cc2C1=O	HTR5A ag 9.6
COc1ccccc1CC(=O)Nc1cc(OC)c(NC(=O)c2ccccc2)cc1OC	none
Cc1cc(C(C)(C)C)cc(C)c1Cn1c2[n+](c3ccc(C(F)(F)F)cc31)CCCCC2	HTR5A ag 11
COc1ccccc1NS(=O)(=O)c1cccc(C(=O)N/N=C/c2ccc(C)o2)c1	none
Cc1ccc(N/N=C/c2ccncc2)cc1	none
COc1ccccc1C(=O)NCCC(=O)NC1CCCCCC1	none
COC(=O)CNC(=O)Cn1c(=O)n(Cc2ccc(F)cc2)c(=O)c2sccc21	HTR5A ag 11.3
COc1cc2ccccc2cc1C(=O)Nc1ccc(O)cc1	none
O=C1C(=O)N(CCN2CCOCC2)C(c2ccccn2)/C1=C(/O)c1ccccc1 (stereo not given)	HTR5A ag 12
COc1ccc(S(=O)(=O)Cc2ccc(C(=O)N3CC(C)CC(C)C3)o2)cc1 (stereo not given)	HTR5A ag 13
Cc1cc(C)n(-c2ccc(C(=O)NC(C)C)cc2)n1	none
Cc1ccc2oc(=O)c3cnn(CC(=O)N4CCCc5ccccc54)c3c2c1	HTR5A ag 14
O[C@@H](c1cc(C(F)(F)F)nc2c(C(F)(F)F)cccc12)[C@H]1CCCCN1	OPRM1-OPRD1 ag 20.6
C=C(C)Cn1c(CCNC(=O)C(C)(C)C)nc2ccccc21	HTR5A ag 10
OC(COC(c1ccccc1)c1ccccc1)CN1CCN(c2cccc(Cl)c2)CC1 (stereo not given)	none
CC(C)Oc1ccc(CN2CCC(n3nccc3NC(=O)CCc3ccccc3)CC2)cc1	none
COc1ccc(NC(=O)CN2CCOCC2)cc1S(=O)(=O)N1CCCCC1	none
COc1ccc(CNS(=O)(=O)c2ccc(F)c(C(=O)Nc3ccccc3OC)c2)cc1	HTR5A ag 9.5
CC(C)N(CC(N)=O)C(=O)c1sc2cc(F)ccc2c1Cl	HTR5A ag 13
O=C(Nc1nc(-c2ccco2)c(-c2ccco2)s1)C1CCC1	none
O=C(NCCCN1CCCC1=O)c1cc2nc(-c3ccco3)cc(C(F)(F)F)n2n1	none
CC1CC(C)CN(CC(=O)N2CCCc3c2c(=O)oc2ccc(OCc4ccccc4)cc32)C1 (stereo not given)	none
O=C(Nc1ccccc1Cl)C(Cl)C(=O)c1ccccc1 (stereo not given)	OPRM1-OPRD1 inv 52
Cc1cccc(N(C)C(=O)COc2cc(=O)n(C)c3ccccc23)c1	HTR5A ag 11
CCCNC(=O)Cc1c(OC)ccc2cc(Br)ccc12	HTR5A ag 13
NNc1nc(-c2ccccc2)cc(-c2ccccc2)n1	HTR5A inv ctr 43, OPRM1-OPRD1 inv 52
Cc1cc(C)nc(N2CCCC(C(=O)NCc3cccc(C(F)(F)F)c3)C2)n1 (stereo not given)	HTR5A ag 11.9
O=[n+]1cc(-c2ccccc2)n([O-])c2c1CCCCC2	HTR5A ag 11.3
Cn1c(=O)c2c(ncn2Cc2ccc(Cl)cc2)n(C)c1=O	HTR5A ag 8.0
